This is an account of results in PubChem BioAssay AID624167 (Sanford-Burnham Center for Chemical Genomics, 2012).

This assay is described as follows: inhibition of PEG-3 promoter-driven reporter – cell-based, HeLa, luciferase, CREF/GAPDH counter-screen panel, dose response (AID 624167). The note with it: CREF/GAPDH counter-screens; run 1, dose range 1, at 100 µM (top of the series). For orientation: Counterscreens check selectivity or assay interference.
For orientation: inhibition means the relative decrease from the control value, in per cent. For the molecule `COC(COC(N)=O)C1=C(N2CC2)C(=O)C(C)=C(N2CC2)C1=O` (stereo not drawn), the inhibition worked out at 84.3%.
Consider `CC(=O)OC1(C)CC(C)C(=O)C(C(O)CC2CC(=O)NC(=O)C2)C1` (stereo not drawn), for which the inhibition was 89.5%.
Turning to `O=C(CSC1c2ccccc2-c2ccccc21)N/N=C/c1ccccc1O`, the inhibition was 60.3%.
As for `CC1=CC2/C=C(\C)CCC(O)C(O)/C=C/C(=O)C23C(=O)NC(CC(C)C)C3C1C` (stereo not drawn), the inhibition amounted to 99.8%.
With `C=Cc1cc(OC)c2c(c1)c(=O)oc1c2cc(OC)c2c(O)ccc(C3OC(C)C(O)C(C)(O)C3O)c21` (stereo not drawn), the inhibition is -12.4%.
`CCC(c1nnnn1-c1ccc2c(c1)OCCO2)N1CCC(n2c(=O)[nH]c3ccccc32)CC1` (stereo not drawn): the inhibition is 92.4%.
In the case of `COc1cc2nc(CN3CC=C(c4ccccc4)CC3)[nH]c(=O)c2cc1OC`, the inhibition was determined as 56.3%.
In the case of `CC(=O)OC1CC[C@]2(C#N)[C@H]3CC[C@]4(C)[C@H](C5C=CC(=O)O5)CCC4(O)C3CCC2(O)C1` (stereo partly drawn), the inhibition was found to be 77.9%.
